Source: PubChem BioAssay AID624305 (National Center for Advancing Translational Sciences (NCATS), 2012)
Inconclusive results are not listed. The source made the active and inactive calls. Calls come from the whole dose curve; as a rule, active = well fitted activation curve with a large enough effect; inconclusive = small, poorly fitted or top-dose-only effect; inactive = no such curve, though single readings can be large or run the other way.

Experiment: qHTS assay for re-activators of p53 using a Luc reporter: Hit Validation; note: nearly all actives have a fitted effect of over 75% in size; for activation: 0% is about no effect
Settings: p53-responsive luciferase reporter cells, luminescence, H1299 line expressing heat-sensitive Ala138Val p53; series mostly up to 46.1 µM; activation: at the top concentration
In short: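 Hit confirmation with a 1:5 dilution series, at 37 deg C for 24 hrs, in H1299 cells co-expressing temperature-sensitive p53-A138V and p53-responsive luciferase. Nocodazole served as control; luminescence read after 10 min with detection reagent.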
Potency is the fitted concentration of half-maximal effect.

Row | Compound | activation | Potency
1 | O=C(Cc1ccccc1)Nc1ccc(NC(=O)c2cccnc2)cc1 | 12% (inactive) | 
2 | Cc1ccc(OCC(=O)Nc2ccc(Cl)cc2)c([N+](=O)[O-])n1 |  | 16.4 µM (active)
3 | CN(NC1CC(=O)N(c2ccccc2)C1=O)c1ccccc1 (stereo not drawn) | 13.5% (inactive) | 
4 | COCCSc1ccccc1C(=O)Nc1cc(C)ccn1 | 20.8% (inactive) | 
5 | COc1cc(OC)cc(C(=O)NNC(=O)c2ccccn2)c1 | -2.08% (inactive) | 
6 | CC1Cc2ccccc2N1C(=O)COC(=O)C1(c2ccccc2F)CCCC1 (stereo not drawn) | 80.2% (inactive) | 
7 | COc1ccc(/C(C)=N/Nc2nccnc2Cl)cc1 |  | 16.4 µM (active)
8 | CC(=O)N(C)c1ccc(NC(=O)CCN2C(=O)c3ccccc3C2=O)cc1 | -0.521% (inactive) | 
9 | Cc1ccc(NC(=S)NC(=O)C2CCCC2)c(Br)c1 |  | 3.66 µM (active)
10 | Nc1nonc1-n1nnc(C(=O)N/N=C/c2ccc(Br)cc2)c1CSC1=NCCS1 |  | 3.66 µM (active)
11 | C(=C\c1nc(-c2ccccc2)no1)/c1ccccc1 |  | 2.31 µM (active)
12 | N=C1C(c2nc3ccccc3s2)=C(O)CN1Cc1ccccc1 |  | 14.6 µM (active)
13 | O=C(N/N=C\c1cc(Cl)ccc1O)c1ccc(S(=O)(=O)N2CCCCC2)cc1 | 31.2% (inactive) | 
14 | C/C(=N\NC(=O)c1ccccc1)c1ccc(NC(=O)c2cccs2)cc1 | -2.6% (inactive) | 
15 | Cc1cc(C)nc(SCC(=O)OCC(=O)Nc2nc3ccccc3s2)n1 | 24% (inactive) | 
16 | O=C(COc1ccc(F)cc1Cl)NC1CCCCCC1 |  | 7.31 µM (active)
17 | Brc1c(CSc2nc3ccccc3s2)nc2ncccn12 |  | 9.2 µM (active)
18 | CC1CCN(C2=C(NS(=O)(=O)c3ccc(Br)cc3)C(=O)c3ccccc3C2=O)CC1 | 35.9% (inactive) | 
19 | Cc1cccc(NC(=S)NC(=O)C2CC2)c1 | 40.1% (inactive) | 

Row | Compound | activation | Potency
20 | Cc1ccc(C(=O)c2c3ccc([N+](=O)[O-])cc3[n+]([O-])n2CCCN)cc1 | 15.1% (inactive) | 
21 | COc1ccc2nc(NC(=O)Nc3ccccc3OC)sc2c1 |  | 9.2 µM (active)
22 | CS(=O)(=O)N1CCC(C(=O)Nc2cc(Cl)c(Cl)cc2Cl)CC1 | -4.17% (inactive) | 
23 | CCOC(=O)c1[nH]nc(C(=O)c2ccc(Br)cc2)c1O | -94.3% (inactive) | 
24 | Cc1ccc(S(=O)(=O)c2cn(CC(=O)Nc3ccccc3)c3ccc(F)cc3c2=O)cc1 | 21.9% (inactive) | 
25 | COc1ccccc1OCCn1nnc2ccccc21 | 36.5% (inactive) | 
26 | O=C(Nc1ccccc1Oc1ccccc1)c1cc([N+](=O)[O-])ccc1Cl | -29.2% (inactive) | 
27 | O=C(Nc1ccc(Cl)cn1)C1CCN(c2ncnc3c2nc2n3CCCCC2)CC1 | 34.9% (inactive) | 
28 | COc1ccc2cnn(CCOc3ccccc3)c(=O)c2c1OC |  | 1.03 µM (active)
29 | O=C(Nc1cccc(O)c1)C(=O)Nc1ccccn1 |  | 2.31 µM (active)
30 | Cc1cc(F)ccc1NC(=O)Nc1ccc2c(c1)OCO2 | 15.1% (inactive) | 
31 | Nc1nc2ccc(N3CCOCC3)cc2s1 | 34.4% (inactive) | 
32 | CN(C)c1ccc(/C=N/N=C/c2ccccc2O)cc1 |  | 0.461 µM (active)
33 | Cc1cccc(C)c1Nc1c(-c2ccccn2)nc2ccccn12 | 14.1% (inactive) | 
34 | CN(C(=O)CSc1nnc(-c2ccco2)o1)C1CCCCC1 | -86.5% (inactive) | 
35 | CC(C)C(=O)OCC(=O)Nc1ccc(N=Nc2ccccc2)cc1 |  | 5.8 µM (active)
36 | C1=C(CCNc2ncnc3nc[nH]c23)CCCC1 |  | 1.64 µM (active)
37 | CC(=O)N1CCN(C(=O)COC(=O)COc2c(C)cc(C)cc2C)CC1 | 16.7% (inactive) | 
38 | NC(N)=Nc1nc(C2COc3ccccc3O2)cs1 (stereo not drawn) |  | 4.11 µM (active)
